# Reference: PubChem BioAssay
# Target: Concanavalin-A (Canavalia ensiformis) (UniProt P02866)
# Assay: ConA small-molecule binders, primary screen, artefact control for SMM control protein annotation, biochemical, small-molecule microarray, Alexa647 label, 635 nm (AID 1127);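 also: z combines 667 nm emission intensity with signal-to-noise across three replicate slides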
# Settings: ConA-A647 binding fluorescence, higher = more signal
# Sequence of Concanavalin-A (Canavalia ensiformis) (P02866 whole entry, looked up): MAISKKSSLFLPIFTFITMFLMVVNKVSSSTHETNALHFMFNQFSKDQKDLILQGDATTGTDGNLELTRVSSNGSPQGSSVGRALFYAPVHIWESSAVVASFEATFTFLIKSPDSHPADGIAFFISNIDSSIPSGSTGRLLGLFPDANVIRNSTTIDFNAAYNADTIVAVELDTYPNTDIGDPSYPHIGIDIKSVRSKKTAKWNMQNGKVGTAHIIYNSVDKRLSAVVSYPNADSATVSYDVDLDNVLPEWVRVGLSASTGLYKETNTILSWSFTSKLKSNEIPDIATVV
row,Compound,composite z-score
1,CCCCC=C[C@@H](NC(=O)c1ccc(C(F)(F)F)cc1)c1ccccc1,-0.792
2,CC(c1ccccc1)C(O)C1C=CC2C(=O)N(c3ccccc3)C(=O)C2N1Nc1ccc(C#N)cc1 (configuration not stated),1.15
3,CC(C)(C)N1CC=CC23O[C@@H]4/C=C\CCCOC(=O)C4[C@H]2C(=O)N(CCCCCCO)[C@@H]3C1=O (some centres not stated),-1.42
4,COc1ccc(C(O)C2C=CC3C(=O)N(C)C(=O)C3N2Nc2ccc([N+](=O)[O-])cc2[N+](=O)[O-])cc1OCc1ccccc1 (configuration not stated),0.892
5,C=CC[C@]1(C(=O)N(C)C)COC(c2ccc(OCCCO)cc2)=N1,0.673
6,C[C@@H](OCc1ccccc1)C1NC(=O)[C@@]23C(=O)N[C@@H](Cc4ccccc4)C2[C@H](C)[C@@]2(C)O[C@H]2C3/C=C/C/C=C\CNC(=O)[C@H](Cc2ccccc2)NC1=O (some centres not stated),-0.052
7,COc1ccc([Si](C)(C)[C@H]2[C@H](CCO)O[C@@]3(C(=O)N(Cc4ccc(N5CCOC5=O)cc4)c4ccccc43)[C@@H]2C)cc1,1.11
8,C=CCC(OC(C)=O)[C@@H]1[C@@H](N(Cc2ccc(-c3ccccc3)cc2)C(=O)c2ccc(C)cc2)c2cc(OCCCO)ccc2N1C(=O)c1ccc2ccccc2c1 (some centres not stated),-0.328
9,CC(C)C(=C=CC[C@@H](O)c1cccc(OCCO)c1)CCO,-0.114
10,COCCOC(=O)N1C(=O)[C@@]2(c3cc(C#CC4(O)CCCCCC4)ccc31)[C@H](c1ccc(OCCO)cc1)N1[C@H](c3ccccc3)[C@H](c3ccccc3)OC(=O)[C@H]1[C@@H]2C(=O)N1CCCCCCC1,1.15
11,Cc1ccc(F)cc1S(=O)(=O)N[C@@H]1CCN(Cc2ccc3[nH]ccc3c2)C1,0.463
12,C=C(COC)/C(=C/C[C@@H](OC(C)=O)c1ccccc1OCCO)c1cc(C(=O)OC)ccc1OC,0.369
13,C=CCN1C(=O)[C@]2(O[C@H](CCO)[C@@H]([Si](C)(C)c3ccc(OC)cc3)[C@@H]2C)c2ccccc21,0.201
14,COc1ccc(CCNC(=O)[C@@H]2c3ccccc3C(=O)N(CC34CC5CC(CC(C5)C3)C4)[C@H]2c2ccc(CO)cc2)cc1,1.11
15,C=CCC(OC(C)=O)[C@@H]1[C@@H](N(Cc2cccc3ccccc23)C(=O)c2ccc(C)cc2)c2cc(OCCCO)ccc2N1C(=O)c1ccc2ccccc2n1 (some centres not stated),-0.202
16,COCCCNC(=O)[C@@H]1c2ccccc2C(=O)N(Cc2cc(C(F)(F)F)cc(C(F)(F)F)c2)[C@H]1c1ccc(CO)cc1,-1.06
17,CCOC(=O)C[C@H]1[C@H](OC(=O)c2ccc(C(=O)c3ccccc3)cc2)[C@@H](NC(=O)c2ccc3ccccc3c2)c2cc(OCCCO)ccc2N1C(=O)c1ccc2ccccc2n1,0.707
18,C=CCN1C(=O)[C@]2(O[C@H](CCn3cc([C@H](O)c4ccccc4)nn3)[C@@H]([Si](C)(C)c3ccc(OC)cc3)[C@@H]2C)c2cc(N3C(=O)c4cccc5cccc3c45)ccc21,0.471
19,CN(C)CCCC[C@@H]1NC(=O)[C@H]2C[C@@H](C(=O)O)[C@@H](c3cccc(OCCO)c3)N2C1=O,0.931
20,C=CCC(OC(C)=O)[C@@H]1[C@@H](N(Cc2ccc(-c3cccc(C(F)(F)F)c3)o2)C(=O)c2cccc3ccccc23)c2cc(OCCCO)ccc2N1C(=O)c1ccc2ccccc2c1 (some centres not stated),-0.0957
21,C=C(COC)/C(=C/C[C@H](OC(=O)c1ccncc1)c1ccc(OCCO)cc1)c1cc(C(=O)OC)ccc1OC,0.952
22,COCCOC(=O)N1C(=O)[C@@]2(c3cc(C#CCC(C(=O)OC)C(=O)OC)ccc31)[C@H](C(=O)N1CCc3cc(OC)c(OC)cc3C1)[C@H]1C(=O)O[C@H](c3ccccc3)[C@H](c3ccccc3)N1[C@@H]2c1ccc(O)cc1,0.919
23,Cc1ccc(S[C@]2(C(=O)NC3CC3)CC(=O)N(Cc3cc(C(F)(F)F)cc(C(F)(F)F)c3)[C@@H]2c2ccc(CO)cc2I)cc1,1.07
24,COc1ccc([Si](C)(C)[C@H]2[C@H](CCn3cc([C@H](O)c4ccccc4)nn3)O[C@@]3(C(=O)N(C)c4c(Br)cc(C)cc43)[C@@H]2C)cc1,0.005
25,CCCCC(O)C1C=CC2C(=O)NC(=O)C2N1Nc1ccc(Cl)cc1Cl (configuration not stated),0.255
26,C=CCC(OC(C)=O)[C@@H]1[C@@H](N(Cc2ccc(-c3ccccc3)cc2)C(=O)c2ccc(-c3ccccc3)cc2)c2cc(OCCCO)ccc2N1C(=O)c1ccc2ccccc2n1 (some centres not stated),-0.309
27,COc1ccc([Si](C)(C)[C@H]2[C@H](CCO)O[C@@]3(C(=O)N(Cc4ccccc4)c4ccc(N(C=O)c5ccccc5)cc43)[C@@H]2C)cc1,1.02
